FMDV inh = antivirals against foot and mouth disease virus; FMDV antiviral cell-based qHTS; Potency, µM (highest dose often 57.9 µM), hits mostly inhibitors; 1.2% of 410,000 active; calls by dose curve; tested in HEK293T cells; further: read-out not given here; nearly all actives have a fitted effect of over 45% in size
HCMV antiviral = blocks human cytomegalovirus replication; HFF cells, HCMV-luciferase reporter, 72 h; stronger effect = lower value; activity change, negative = inhibition, % at 57.5 µM; AID 1259415; 4.5% of 410,000 active; in the data active means activity change below about -60%; inconclusive means no clear call, values can overlap the other calls; inactive means above about -39%
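Compounds were evaluated in HFFs infected with an HCMV luciferase reporter virus (MOI 1 PFU/cell). Luciferase in lysates collected 72 h post infection served as the replication measure.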
Lassa entry inh = Lassa virus entry inhibition. Lassa virus pseudotype entry inhibition, cell reporter. AID 540256. 1.2% of 300,000 active. Potency, µM (highest dose often 37.9 µM), hits mostly inhibitors; calls by dose curve; tested in HEK293 cells; further: nearly all actives have a fitted effect of over 50% in size
MARV entry inh = inhibitors of Marburg virus binding or cell entry; Marburg virus pseudotyped entry inhibition, cell reporter; Potency, µM (top dose mostly 37.8 µM), hits mostly inhibitors; 1.8% of 300,000 active; AID 540276; calls by dose curve; tested in HEK293 cells
Large screens that a line does not name were inactive; ! = not confirmed by another sample. Sampled rows, rich in hits. Any-hit rate of the full collection: about 6.2%.

O=C(c1ccc(Cl)nc1)c1cccs1	none (no result: HCMV antiviral)
O=[N+]([O-])c1ccc(O)c(C2CCCCC2)c1	FMDV inh inconclusive, HCMV antiviral -94, Lassa entry inh inconclusive, MARV entry inh inconclusive
Cc1ccc(NC(=O)c2cc(-c3ccc4c(c3)OCO4)on2)cc1	HCMV antiviral inconclusive, Lassa entry inh inconclusive
O=C(NCc1cccnc1)O[C@H]1CC[C@@]23CCCN2C(=O)CCC[C@H]3[C@H]1Cc1ccccc1	none (no result: FMDV inh, Lassa entry inh, MARV entry inh)
O=C(CCC1CCCN(C(=O)CCN2CCCCC2=O)C1)NCc1ccccc1F (configuration not stated)	HCMV antiviral -105.4
N#C/C(=C\c1ccc(OCc2ccc(C(=O)O)cc2)cc1)C(=O)N1CCOCC1	FMDV inh inconclusive, Lassa entry inh 1.84µM, MARV entry inh 0.92µM
CCN(C(=O)CN1C(=O)NC2(CCc3ccccc32)C1=O)C1CCCCC1 (configuration not stated)	HCMV antiviral -100
CC(=O)NC(c1ccc(C(C)C)cc1)c1ccc2cccnc2c1O (configuration not stated)	HCMV antiviral -99, Lassa entry inh inconclusive, MARV entry inh inconclusive
COc1ccc(C2NC(=S)NC(C)=C2C(=O)Nc2ccccn2)cc1 (configuration not stated)	none (no result: Lassa entry inh, MARV entry inh)
Cc1ccc(-c2c(C#N)c(N)nc3c2CCCCC3)o1	none
CC(C)(C)C(=O)C(Oc1ccc(Cl)cc1)n1cncn1 (configuration not stated)	none
COc1ccc2nc3oc(C(=O)Nc4cccc(C(F)(F)F)c4)cc3cc2c1	none (no result: MARV entry inh)
COc1ccc(N(CC(=O)NCc2ccc(C)cc2)S(=O)(=O)c2c(C)[nH]c(=O)[nH]c2=O)cc1	HCMV antiviral active!
NNC(=O)c1ccc(CSc2cccc3cccnc23)cc1	none
Cc1cc(C=O)c(C)n1-c1ccc(N2CCCCC2)c([N+](=O)[O-])c1	FMDV inh inconclusive, Lassa entry inh inconclusive, MARV entry inh inconclusive
COc1ccc(NC(=O)C2CCC(C(C)(C)C)CC2)cc1S(=O)(=O)N1CCCCC1 (configuration not stated)	FMDV inh 17.8µM, HCMV antiviral -85.9, Lassa entry inh inconclusive, MARV entry inh 11.2µM
Cc1ccc(Nc2nc(N)nc(CSc3nc4ccccc4s3)n2)cc1	HCMV antiviral -91!, Lassa entry inh inconclusive, MARV entry inh inconclusive
COCCn1c(C)cc(C(=O)COC(=O)c2ccc(S(=O)(=O)N(C)C)cc2)c1C	HCMV antiviral -88
FC(F)(F)c1cc(CO[C@H]2CCCN[C@H]2c2ccccc2)cc(C(F)(F)F)c1	MARV entry inh 14µM (no result: HCMV antiviral, Lassa entry inh)
CC(Oc1ccc(Br)cc1)C(=O)NCC1(N2CCCCC2)CCCCC1 (configuration not stated)	none (no result: Lassa entry inh, MARV entry inh)
CC(Sc1nc2c(c(=O)[nH]1)CCCC2)C(=O)Nc1cc(C(F)(F)F)ccc1Cl (configuration not stated)	Lassa entry inh inconclusive
Cc1cccc(C(=O)Nc2scc(-c3ccc(Br)cc3)c2C(=O)O)c1	HCMV antiviral inconclusive, Lassa entry inh inconclusive, MARV entry inh inconclusive
COc1ccc(NC(=O)Nc2nc(C(N)Cc3ccc(C(F)(F)F)cc3)cs2)cc1 (configuration not stated)	FMDV inh inconclusive, HCMV antiviral -103 (no result: Lassa entry inh, MARV entry inh)
O=C(CCl)NCc1c(Cl)cccc1-n1cccc1	HCMV antiviral -98, Lassa entry inh inconclusive, MARV entry inh inconclusive
O=C(O)c1ccccc1C(=O)Nc1ccc(Oc2cccc3ccccc23)cc1	FMDV inh inconclusive, HCMV antiviral -64, Lassa entry inh inconclusive, MARV entry inh inconclusive
CCn1c(O)c(N=NC(=O)CNC(=O)c2ccco2)c2ccccc21	HCMV antiviral -61.8 (no result: Lassa entry inh, MARV entry inh)
COc1ccc(OC)c(NC(=O)CSc2c3c(nc4ccccc24)CCCC3)c1	FMDV inh inconclusive, Lassa entry inh inconclusive
CN(C)/C=C/C(=O)c1ccc(N2CCN(c3ncc(C(F)(F)F)cc3Cl)CC2)cc1	FMDV inh 25µM, HCMV antiviral -108, Lassa entry inh inconclusive, MARV entry inh inconclusive
COc1ccccc1CN1C(=O)C(=O)c2cccc(C)c21	none
CCC(COC)NC(=O)c1cnn(-c2ncc3c(n2)-c2ccccc2CCC3)c1C (configuration not stated)	none (no result: HCMV antiviral, Lassa entry inh, MARV entry inh)
CNC(=O)CN(c1ccc(Oc2ccccc2)cc1)S(=O)(=O)c1ccc(C)cc1	Lassa entry inh 7.1µM
CCc1nc(N)c(C#N)c(-c2cccnc2)c1C	none
Cc1c(Cl)cccc1NC(=S)N1CCCN(Cc2ccccc2F)C1	Lassa entry inh inconclusive, MARV entry inh 10µM
O=c1[nH]c(-c2ccccc2)cn1C1CCN(Cc2ccc(-c3nc4ccccc4nc3-c3ccccc3)cc2)CC1	none (no result: FMDV inh, Lassa entry inh, MARV entry inh)
Cc1ccccc1-c1ccc(CN2CCc3nnc(CNC(=O)c4ccccn4)n3CC2)cc1	none (no result: HCMV antiviral, Lassa entry inh, MARV entry inh)
COCCN(CCOC)Cc1c(O)ccc2c1O/C(=C\c1ccc(C)o1)C2=O	HCMV antiviral -88.5
Cc1c(-c2cccc(NC(=O)Nc3ccc(Cl)cc3)c2)nc2ncccn12	HCMV antiviral -86 (no result: MARV entry inh)
COc1cccc(NC(=O)CSc2nc3ccccc3cc2Cc2ccccc2)c1	MARV entry inh inconclusive (no result: FMDV inh)
CCCCCc1c(-c2ccccc2F)ncn1CCc1ccccc1OC	FMDV inh 32µM, HCMV antiviral inconclusive (no result: Lassa entry inh, MARV entry inh)
Cc1ccc(C(=O)CC(=O)c2ccccc2C)c(O)c1	HCMV antiviral inconclusive, Lassa entry inh inconclusive, MARV entry inh inconclusive
O=C(CCCOc1ccc(Cl)cc1Cl)Nc1ccccc1C(=O)O	Lassa entry inh inconclusive, MARV entry inh 3.2µM
Cc1cc(NC(=O)CCN2C(=O)C3C4CCC(C4)C3C2=O)c(C)cc1Br (configuration not stated)	FMDV inh inconclusive, HCMV antiviral -107.2
CCOC(=O)c1ccc(N2CCCCC2)c(NS(=O)(=O)c2ccc(C)cc2)c1	HCMV antiviral -85.8, Lassa entry inh inconclusive, MARV entry inh 7.94µM
NC(=O)C1CCN(C2=C(Cl)C(=O)c3ccccc3C2=O)CC1	FMDV inh 22µM, Lassa entry inh inconclusive, MARV entry inh inconclusive
COc1ccc(Cl)cc1NC(=O)C1CCN(S(=O)(=O)c2ccc(F)cc2)CC1	none
COc1ccc(CNC(=O)[C@H](C)N2C(=O)N3CCc4c([nH]c5ccccc45)[C@@]3(C)C2=O)cc1OC	FMDV inh 31.6µM, HCMV antiviral inconclusive (no result: Lassa entry inh, MARV entry inh)
O=C(O)CSc1ccc2nnc(-c3cccnc3)n2n1	none (no result: Lassa entry inh, MARV entry inh)
COC(=O)c1cc(CNC(=O)c2cccc(N(C)C)c2)cc(NC(=O)c2ccccc2Cl)c1	none (no result: HCMV antiviral, Lassa entry inh, MARV entry inh)
COc1ccc2c(C)c(CCC(=O)NCCc3ccccc3)c(=O)oc2c1	none
COCCn1c(C)cc(C(=O)COC(=O)c2c(C)nn(Cc3ccccc3)c2C)c1C	Lassa entry inh 7.1µM, MARV entry inh inconclusive
CCOC(=O)N1CCN(c2c(NCCCN(C)c3ccccc3)c(=O)c2=O)CC1	HCMV antiviral -75 (no result: Lassa entry inh, MARV entry inh)
Cc1cc(O)cc(C)c1NS(=O)(=O)c1ccc2ccccc2c1	HCMV antiviral -83 (no result: Lassa entry inh, MARV entry inh)
